We go through one sequence from publication PMC7862700, “An all-to-all approach to the identification of sequence-specific readers for epigenetic DNA modifications on cytosine”.

Assay in all cases: DAPPL (digital affinity profiling via proximity ligation, sequencing); 10 mM Tris-HCl pH 7.5, 50 mM NaCl, 1 mM DTT, 4% glycerol, room temperature, 30 min; GST-TFs on glutathione beads, 16-mer random dsDNA library, 0.1% formaldehyde crosslink after washing; high values mean tight binding
One test deals with T1, FLI1 (Homo sapiens, UniProt Q01543 1-452).
T1 sequence: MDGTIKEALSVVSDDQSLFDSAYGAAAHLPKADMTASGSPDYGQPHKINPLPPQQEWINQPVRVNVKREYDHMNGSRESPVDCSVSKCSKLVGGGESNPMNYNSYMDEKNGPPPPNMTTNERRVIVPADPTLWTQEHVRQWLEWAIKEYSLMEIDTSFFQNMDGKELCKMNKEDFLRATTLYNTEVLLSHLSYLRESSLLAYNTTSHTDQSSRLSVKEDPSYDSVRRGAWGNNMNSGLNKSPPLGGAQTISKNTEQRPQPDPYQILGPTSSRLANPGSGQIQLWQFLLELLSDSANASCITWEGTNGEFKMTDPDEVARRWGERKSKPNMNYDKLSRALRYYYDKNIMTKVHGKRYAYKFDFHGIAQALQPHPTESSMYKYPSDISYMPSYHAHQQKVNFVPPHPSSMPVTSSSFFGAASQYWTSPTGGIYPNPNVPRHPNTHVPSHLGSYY
The settings on record: protein: recombinant; tags: N-terminal GST; dsDNA, one strand shown. Put shortly: (§1)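 The binding signal reported is, for every hexamer, its read frequency for a factor over its read frequency for the tag-only sample. Reads came from pools of yeast-expressed, GST-fused human transcription factors on glutathione beads, barcoded with DNA and mixed with that sample, which were incubated with 200 nmole of a random double-stranded 16-mer DNA library in Tris/NaCl/DTT/glycerol buffer at room temperature for 30 min. After washing, the pools were crosslinked with 0.1% formaldehyde, proximity-ligated with BsaI/T4 ligase for 1 h at 37 °C, PCR-amplified and sequenced on an Illumina NextSeq500.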

For a further test, the target named is T2, ELK1 (Homo sapiens, UniProt P19419 1-428).
T2 sequence: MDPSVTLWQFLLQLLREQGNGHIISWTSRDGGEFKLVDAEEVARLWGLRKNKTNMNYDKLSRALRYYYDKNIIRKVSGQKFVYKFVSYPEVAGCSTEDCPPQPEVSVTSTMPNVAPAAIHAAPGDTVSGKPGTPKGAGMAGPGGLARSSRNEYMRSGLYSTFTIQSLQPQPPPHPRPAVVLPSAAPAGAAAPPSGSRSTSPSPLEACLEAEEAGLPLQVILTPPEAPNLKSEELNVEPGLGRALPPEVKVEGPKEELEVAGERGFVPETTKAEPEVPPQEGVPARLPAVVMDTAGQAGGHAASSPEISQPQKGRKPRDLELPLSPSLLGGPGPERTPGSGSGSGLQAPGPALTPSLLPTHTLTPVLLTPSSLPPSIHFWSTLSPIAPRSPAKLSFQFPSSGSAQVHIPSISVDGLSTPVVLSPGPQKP
The settings on record: protein: recombinant; tags: N-terminal GST; dsDNA, one strand shown. An outline of the steps: as §1

In the next test the target is T3, GABPA (Homo sapiens, UniProt Q06546 1-454).
T3 sequence: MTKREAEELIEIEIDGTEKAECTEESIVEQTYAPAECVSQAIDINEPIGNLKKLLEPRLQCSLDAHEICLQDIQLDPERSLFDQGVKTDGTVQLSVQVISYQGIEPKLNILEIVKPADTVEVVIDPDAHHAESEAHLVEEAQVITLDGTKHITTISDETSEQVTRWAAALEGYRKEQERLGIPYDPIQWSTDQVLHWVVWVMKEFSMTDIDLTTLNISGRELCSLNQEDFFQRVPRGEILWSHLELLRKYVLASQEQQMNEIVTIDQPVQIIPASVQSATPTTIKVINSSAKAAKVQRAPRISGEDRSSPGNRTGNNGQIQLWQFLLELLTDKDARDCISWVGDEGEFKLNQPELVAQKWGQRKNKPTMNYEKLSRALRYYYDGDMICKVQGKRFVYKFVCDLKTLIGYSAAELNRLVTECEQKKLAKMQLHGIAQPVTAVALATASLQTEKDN
The settings on record: protein: recombinant; tags: N-terminal GST; dsDNA, one strand shown. An outline of the steps: as §1

A further test concerns the target T4, ERG (Homo sapiens, UniProt P11308 1-479).
T4 sequence: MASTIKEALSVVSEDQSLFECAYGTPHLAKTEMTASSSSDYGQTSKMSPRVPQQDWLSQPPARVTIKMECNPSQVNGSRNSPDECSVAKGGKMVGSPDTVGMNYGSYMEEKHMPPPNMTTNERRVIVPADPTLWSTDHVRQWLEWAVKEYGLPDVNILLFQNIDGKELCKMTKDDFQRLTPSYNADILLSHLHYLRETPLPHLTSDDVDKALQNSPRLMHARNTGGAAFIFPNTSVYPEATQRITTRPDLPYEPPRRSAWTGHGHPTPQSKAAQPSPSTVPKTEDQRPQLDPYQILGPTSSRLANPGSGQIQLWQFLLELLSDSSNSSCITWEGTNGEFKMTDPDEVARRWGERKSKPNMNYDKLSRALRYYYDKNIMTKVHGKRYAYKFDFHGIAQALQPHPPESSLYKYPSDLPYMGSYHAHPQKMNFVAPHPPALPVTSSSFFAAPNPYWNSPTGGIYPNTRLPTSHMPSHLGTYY
The settings on record: protein: recombinant; tags: N-terminal GST; dsDNA, one strand shown. Put shortly: as §1

The next test has as its target ELF1 (Homo sapiens, UniProt P32519 1-619). The settings on record: protein: recombinant; tags: N-terminal GST; dsDNA, one strand shown. Put shortly: as §1
Another test addresses T5, EHF (Homo sapiens, UniProt Q9NZC4 1-300).
T5 sequence: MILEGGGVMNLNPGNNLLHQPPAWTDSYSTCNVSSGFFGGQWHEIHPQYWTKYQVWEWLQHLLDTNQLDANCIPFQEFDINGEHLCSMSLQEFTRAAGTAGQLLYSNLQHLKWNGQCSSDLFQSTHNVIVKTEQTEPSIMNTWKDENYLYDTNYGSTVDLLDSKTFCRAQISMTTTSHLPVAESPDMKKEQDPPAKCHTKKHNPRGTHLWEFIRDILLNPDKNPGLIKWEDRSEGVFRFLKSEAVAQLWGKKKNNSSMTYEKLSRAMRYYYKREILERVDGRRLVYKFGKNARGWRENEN
The settings on record: protein: recombinant; tags: N-terminal GST; dsDNA, one strand shown. Put shortly:
as §1

The next test concerns the target SPI1 (Homo sapiens, UniProt P17947 1-270). The settings on record: protein: recombinant; tags: N-terminal GST; dsDNA, one strand shown. Put shortly:
as §1

The target in the next test is SPIB (Homo sapiens, UniProt Q01892 1-262). The settings on record: protein: recombinant; tags: N-terminal GST; dsDNA, one strand shown. Put shortly:
as §1

The next test has as its target T6, ELK3 (Homo sapiens, UniProt P41970 1-407).
T6 sequence: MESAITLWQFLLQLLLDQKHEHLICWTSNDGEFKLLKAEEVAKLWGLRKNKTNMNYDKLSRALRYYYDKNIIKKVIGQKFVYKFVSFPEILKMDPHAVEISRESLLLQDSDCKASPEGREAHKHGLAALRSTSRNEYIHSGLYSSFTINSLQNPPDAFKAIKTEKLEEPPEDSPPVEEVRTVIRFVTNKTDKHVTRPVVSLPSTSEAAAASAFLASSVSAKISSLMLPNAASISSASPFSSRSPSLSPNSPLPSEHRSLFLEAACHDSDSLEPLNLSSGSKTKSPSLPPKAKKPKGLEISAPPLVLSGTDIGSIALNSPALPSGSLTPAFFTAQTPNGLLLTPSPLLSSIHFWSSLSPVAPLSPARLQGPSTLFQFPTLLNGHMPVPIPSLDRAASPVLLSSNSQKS
The settings on record: protein: recombinant; tags: N-terminal GST; dsDNA, one strand shown. An outline of the steps: as §1

The target in the next test is T7, FEV (Homo sapiens, UniProt Q99581 1-238).
T7 sequence: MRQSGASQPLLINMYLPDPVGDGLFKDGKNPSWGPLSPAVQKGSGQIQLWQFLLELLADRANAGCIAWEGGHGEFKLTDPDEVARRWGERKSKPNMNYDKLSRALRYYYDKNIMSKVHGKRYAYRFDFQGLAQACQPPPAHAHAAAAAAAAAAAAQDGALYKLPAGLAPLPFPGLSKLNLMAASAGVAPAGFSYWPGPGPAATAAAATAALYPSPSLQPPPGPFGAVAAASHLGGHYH
The settings on record: protein: recombinant; tags: N-terminal GST; dsDNA, one strand shown. Put shortly: as §1

Another test concerns the target ETV5 (Homo sapiens, UniProt P41161 1-510). The settings on record: protein: recombinant; tags: N-terminal GST; dsDNA, one strand shown. An outline of the steps:
as §1

A further test concerns the target HSF1 (Homo sapiens, UniProt Q00613 1-529). The settings on record: protein: recombinant; tags: N-terminal GST; chain copies: 3; dsDNA, one strand shown. Put shortly: as §1
The next test has as its target T8, SPIC (Homo sapiens, UniProt Q8N5J4 1-248).
T8 sequence: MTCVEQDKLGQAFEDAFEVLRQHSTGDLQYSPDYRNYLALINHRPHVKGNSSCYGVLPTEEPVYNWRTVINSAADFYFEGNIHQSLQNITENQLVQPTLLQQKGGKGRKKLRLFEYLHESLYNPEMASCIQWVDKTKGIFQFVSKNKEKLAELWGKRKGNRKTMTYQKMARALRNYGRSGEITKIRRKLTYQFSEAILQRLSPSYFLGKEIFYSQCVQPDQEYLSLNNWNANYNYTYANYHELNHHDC
The settings on record: protein: recombinant; tags: N-terminal GST; dsDNA, one strand shown. An outline of the steps: as §1

Another test has as its target ELF4 (Homo sapiens, UniProt Q99607 1-663). The settings on record: protein: recombinant; tags: N-terminal GST; dsDNA, one strand shown. Put shortly:
as §1

The next test deals with T9, ELK4 (Homo sapiens, UniProt P28324-2 1-405).
T9 sequence: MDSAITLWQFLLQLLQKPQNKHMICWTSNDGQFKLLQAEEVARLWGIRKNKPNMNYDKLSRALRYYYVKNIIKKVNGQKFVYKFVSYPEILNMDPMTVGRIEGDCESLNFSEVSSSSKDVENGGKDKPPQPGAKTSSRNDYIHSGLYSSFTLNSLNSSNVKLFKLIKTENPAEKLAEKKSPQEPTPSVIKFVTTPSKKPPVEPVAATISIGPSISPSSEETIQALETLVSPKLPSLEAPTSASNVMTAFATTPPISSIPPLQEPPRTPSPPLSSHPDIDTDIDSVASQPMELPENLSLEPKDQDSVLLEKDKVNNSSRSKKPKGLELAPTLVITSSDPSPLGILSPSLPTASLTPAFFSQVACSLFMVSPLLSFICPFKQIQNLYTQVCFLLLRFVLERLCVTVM
The settings on record: protein: recombinant; tags: N-terminal GST; dsDNA, one strand shown. Put shortly: as §1

In another test the target is T10, ELF3 (Homo sapiens, UniProt P78545 1-371).
T10 sequence: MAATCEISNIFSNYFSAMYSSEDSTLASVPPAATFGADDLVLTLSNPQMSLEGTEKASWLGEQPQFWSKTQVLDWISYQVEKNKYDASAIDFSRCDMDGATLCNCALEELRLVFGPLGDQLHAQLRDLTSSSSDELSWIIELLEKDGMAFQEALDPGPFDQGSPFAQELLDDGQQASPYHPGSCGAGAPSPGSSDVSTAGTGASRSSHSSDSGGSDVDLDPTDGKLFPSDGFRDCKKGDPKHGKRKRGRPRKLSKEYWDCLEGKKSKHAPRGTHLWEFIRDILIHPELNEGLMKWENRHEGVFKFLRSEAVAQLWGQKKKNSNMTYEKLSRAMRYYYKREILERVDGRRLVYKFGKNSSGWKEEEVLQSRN
The settings on record: protein: recombinant; tags: N-terminal GST; dsDNA, one strand shown. An outline of the steps: as §1

The target in the next test is CRX (Homo sapiens, UniProt O43186 1-299). The settings on record: protein: recombinant; tags: N-terminal GST; dsDNA, one strand shown. An outline of the steps:
as §1

In the next test the target is ETV1 (Homo sapiens, UniProt P50549 1-477). The settings on record: protein: recombinant; tags: N-terminal GST; dsDNA, one strand shown. Put shortly: as §1
ETV1, sequence (P50549 whole entry): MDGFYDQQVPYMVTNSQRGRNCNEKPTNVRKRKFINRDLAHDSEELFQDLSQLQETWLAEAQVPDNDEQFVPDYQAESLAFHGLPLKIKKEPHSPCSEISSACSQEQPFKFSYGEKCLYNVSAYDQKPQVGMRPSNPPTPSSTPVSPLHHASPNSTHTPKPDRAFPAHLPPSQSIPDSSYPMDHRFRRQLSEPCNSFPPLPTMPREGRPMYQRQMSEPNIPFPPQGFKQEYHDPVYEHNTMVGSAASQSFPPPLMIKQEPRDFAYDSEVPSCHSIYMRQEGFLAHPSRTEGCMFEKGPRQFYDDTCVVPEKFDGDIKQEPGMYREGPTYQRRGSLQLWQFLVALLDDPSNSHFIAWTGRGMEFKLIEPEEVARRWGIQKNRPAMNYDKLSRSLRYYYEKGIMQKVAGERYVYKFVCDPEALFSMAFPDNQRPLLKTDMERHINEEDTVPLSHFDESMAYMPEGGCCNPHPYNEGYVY

ETV5, sequence (P41161 whole entry): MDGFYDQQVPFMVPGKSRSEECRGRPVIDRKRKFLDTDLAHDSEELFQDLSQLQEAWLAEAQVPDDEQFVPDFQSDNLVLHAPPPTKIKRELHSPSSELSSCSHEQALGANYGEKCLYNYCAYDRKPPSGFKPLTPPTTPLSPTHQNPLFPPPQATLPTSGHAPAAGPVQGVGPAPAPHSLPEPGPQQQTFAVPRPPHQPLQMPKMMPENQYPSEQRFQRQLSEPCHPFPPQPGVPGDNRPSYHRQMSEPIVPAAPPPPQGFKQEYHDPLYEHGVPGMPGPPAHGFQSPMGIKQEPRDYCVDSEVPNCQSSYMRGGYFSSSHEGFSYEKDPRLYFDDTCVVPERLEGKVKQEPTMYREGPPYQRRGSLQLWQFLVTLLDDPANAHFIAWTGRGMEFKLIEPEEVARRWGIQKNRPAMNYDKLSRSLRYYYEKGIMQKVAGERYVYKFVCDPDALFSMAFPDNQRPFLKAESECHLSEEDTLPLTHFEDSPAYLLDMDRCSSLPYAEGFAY
CRX, sequence (O43186 whole entry): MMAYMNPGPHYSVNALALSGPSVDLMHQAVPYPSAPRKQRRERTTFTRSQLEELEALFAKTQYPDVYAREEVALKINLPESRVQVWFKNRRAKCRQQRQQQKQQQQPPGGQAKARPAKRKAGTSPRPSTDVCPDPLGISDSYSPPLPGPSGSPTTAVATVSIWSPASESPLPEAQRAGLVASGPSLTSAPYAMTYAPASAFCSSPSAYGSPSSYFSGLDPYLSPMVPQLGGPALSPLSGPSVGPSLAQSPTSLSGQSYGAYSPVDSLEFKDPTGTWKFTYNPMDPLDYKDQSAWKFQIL
ELF4, sequence (Q99607 whole entry): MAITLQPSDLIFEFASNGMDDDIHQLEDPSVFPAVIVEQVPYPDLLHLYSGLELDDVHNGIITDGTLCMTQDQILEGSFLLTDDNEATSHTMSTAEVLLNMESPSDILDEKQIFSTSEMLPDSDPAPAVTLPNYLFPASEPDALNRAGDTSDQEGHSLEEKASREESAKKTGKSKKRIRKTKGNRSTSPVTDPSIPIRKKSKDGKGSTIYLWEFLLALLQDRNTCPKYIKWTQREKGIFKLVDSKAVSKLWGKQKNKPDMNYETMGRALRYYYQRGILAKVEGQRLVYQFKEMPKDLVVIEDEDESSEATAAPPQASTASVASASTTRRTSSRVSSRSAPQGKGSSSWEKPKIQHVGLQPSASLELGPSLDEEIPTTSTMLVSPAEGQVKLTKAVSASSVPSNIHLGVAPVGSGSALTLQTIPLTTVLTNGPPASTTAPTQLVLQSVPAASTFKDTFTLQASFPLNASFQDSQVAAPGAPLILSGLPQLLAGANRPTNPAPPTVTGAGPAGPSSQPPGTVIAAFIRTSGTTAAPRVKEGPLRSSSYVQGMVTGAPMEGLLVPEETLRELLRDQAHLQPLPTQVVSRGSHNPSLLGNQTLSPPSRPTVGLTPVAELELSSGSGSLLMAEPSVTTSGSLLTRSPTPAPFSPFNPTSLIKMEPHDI
SPIB, sequence (Q01892 whole entry): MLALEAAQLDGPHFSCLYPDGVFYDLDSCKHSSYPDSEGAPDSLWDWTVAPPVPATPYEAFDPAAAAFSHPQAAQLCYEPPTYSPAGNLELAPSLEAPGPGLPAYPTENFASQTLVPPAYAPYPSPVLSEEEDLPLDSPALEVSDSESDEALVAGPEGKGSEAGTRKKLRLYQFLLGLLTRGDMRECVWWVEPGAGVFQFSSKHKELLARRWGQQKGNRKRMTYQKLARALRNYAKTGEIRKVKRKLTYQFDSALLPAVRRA
HSF1, sequence (Q00613 whole entry): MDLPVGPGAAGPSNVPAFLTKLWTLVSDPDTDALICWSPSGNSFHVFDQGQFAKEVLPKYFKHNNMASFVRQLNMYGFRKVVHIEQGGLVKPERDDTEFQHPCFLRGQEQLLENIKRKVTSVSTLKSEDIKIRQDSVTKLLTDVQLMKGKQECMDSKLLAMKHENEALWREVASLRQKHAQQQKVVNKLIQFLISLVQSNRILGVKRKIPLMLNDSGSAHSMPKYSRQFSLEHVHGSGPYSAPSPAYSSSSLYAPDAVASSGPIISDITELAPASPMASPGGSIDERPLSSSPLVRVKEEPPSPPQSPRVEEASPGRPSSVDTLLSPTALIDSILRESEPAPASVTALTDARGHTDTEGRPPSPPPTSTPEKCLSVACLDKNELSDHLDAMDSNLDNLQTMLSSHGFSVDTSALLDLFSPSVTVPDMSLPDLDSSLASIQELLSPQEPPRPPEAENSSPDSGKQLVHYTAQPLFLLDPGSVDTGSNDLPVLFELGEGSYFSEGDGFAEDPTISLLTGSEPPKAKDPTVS
ELF1, sequence (P32519 whole entry): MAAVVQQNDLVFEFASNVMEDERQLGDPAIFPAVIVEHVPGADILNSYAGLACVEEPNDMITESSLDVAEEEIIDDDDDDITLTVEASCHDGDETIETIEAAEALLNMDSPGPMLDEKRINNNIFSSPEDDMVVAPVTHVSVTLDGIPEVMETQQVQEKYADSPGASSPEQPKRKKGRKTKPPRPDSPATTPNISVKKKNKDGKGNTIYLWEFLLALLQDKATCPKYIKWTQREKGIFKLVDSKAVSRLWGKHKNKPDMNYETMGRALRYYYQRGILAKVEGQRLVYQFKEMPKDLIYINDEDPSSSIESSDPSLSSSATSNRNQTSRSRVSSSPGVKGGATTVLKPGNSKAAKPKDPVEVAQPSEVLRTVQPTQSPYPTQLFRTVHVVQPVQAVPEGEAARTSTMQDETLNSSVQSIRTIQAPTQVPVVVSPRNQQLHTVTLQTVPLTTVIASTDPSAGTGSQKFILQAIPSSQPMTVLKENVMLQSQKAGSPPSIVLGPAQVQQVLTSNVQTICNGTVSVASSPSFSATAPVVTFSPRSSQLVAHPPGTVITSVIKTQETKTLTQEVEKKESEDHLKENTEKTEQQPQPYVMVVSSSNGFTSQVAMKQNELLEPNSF

For AATAGG, the binding signal is 1.15 fold enrichment (6-mer frequency, TF over GST control) with FLI1; 1.11 fold enrichment (6-mer frequency, TF over GST control) in the test with ELK1; 1.15 fold enrichment (6-mer frequency, TF over GST control) with GABPA; 1.2 fold enrichment (6-mer frequency, TF over GST control) with ERG; 1.08 fold enrichment (6-mer frequency, TF over GST control) with ELF1; 1.27 fold enrichment (6-mer frequency, TF over GST control) in the test with EHF. Also, the binding signal in the test with SPI1 was 1.37 fold enrichment (6-mer frequency, TF over GST control); with SPIB it was 1.22 fold enrichment (6-mer frequency, TF over GST control); with ELK3, 1.14 fold enrichment (6-mer frequency, TF over GST control); in the test with FEV, 1.13 fold enrichment (6-mer frequency, TF over GST control); in the test with ETV5 it was 1.16 fold enrichment (6-mer frequency, TF over GST control); with HSF1, 1.02 fold enrichment (6-mer frequency, TF over GST control). In addition, the binding signal was 1.14 fold enrichment (6-mer frequency, TF over GST control) in the test with SPIC; 1.04 fold enrichment (6-mer frequency, TF over GST control) with ELF4; 1.08 fold enrichment (6-mer frequency, TF over GST control) in the test with ELK4; 1.09 fold enrichment (6-mer frequency, TF over GST control) with ELF3; 1.21 fold enrichment (6-mer frequency, TF over GST control) in the test with CRX; 1.25 fold enrichment (6-mer frequency, TF over GST control) with ETV1.
